Test results from PubChem BioAssay (EPA / NIEHS).
Where “and” joins values, the source holds several entries; their conditions need not be identical. Equal values may be shown once. Calls of active or inactive are those of the source. How the source made its calls: active means hit-call score of the fitted dose curve at least 0.9, where 1 is the maximum; inactive means score below 0.9.

Assays:
[1] = read-out: TIMP metallopeptidase inhibitor 1 (TIMP1), TIMP1 (gene 7076); assay: BSK_hDFCGF_TIMP1: BioMAP Diversity Plus: hDFCGF Assay for TIMP metallopeptidase inhibitor 1 (TIMP1) Biomarker Activity (AID 2283062); details: primary human foreskin fibroblasts; actives raise or lower the signal
Procedure, shortened: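 ELISA readout of TIMP-1 from human dermal foreskin fibroblast cultures 24 h post-dosing. Curves were fitted in both directions against DMSO baseline, with SRB total-protein staining in parallel cultures as a cytotoxicity check.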

[2] = read-out: Monokine induced gamma interferon (MIG), CXCL9 (gene 4283); assay: BSK_hDFCGF_MIG: BioMAP Diversity Plus: hDFCGF Assay for Monokine induced gamma interferon (MIG) Biomarker Activity (AID 2283063); details: primary human foreskin fibroblasts; actives raise or lower the signal
Procedure, shortened: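 Fibroblasts (human foreskin, primary) dosed, 24 h, MIG by ELISA; fit bidirectional vs DMSO.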

[3] = read-out: Matrix Metallopeptidase 1 (MMP1), MMP1 (gene 4312); assay: BSK_hDFCGF_MMP1: BioMAP Diversity Plus: hDFCGF Assay for Matrix Metallopeptidase 1 (MMP1) Biomarker Activity (AID 2283064); details: primary human foreskin fibroblasts; actives raise or lower the signal
Procedure, shortened: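 MMP1 levels quantified by ELISA 24 h after dosing human dermal fibroblast cultures, with parallel SRB total-protein staining for overt cytotoxicity. Data fitted in both directions against DMSO baseline.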

[4] = read-out: Vascular cell adhesion molecule 1 (VCAM1), VCAM1 (gene 7412); assay: BSK_hDFCGF_VCAM1: BioMAP Diversity Plus: hDFCGF Assay for Vascular cell adhesion molecule 1 (VCAM1) Biomarker Activity (AID 2283065); details: primary human foreskin fibroblasts; actives raise or lower the signal;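 on AC50: VCAM-1 protein level quantified by ELISA after 24 h chemical exposure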
Procedure, shortened: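 ELISA read-out of VCAM-1 on human skin fibroblasts, 24 h post-dose; gain or loss of signal fitted bidirectionally against DMSO baseline.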

[5] = read-out: Plasminogen activator inhibitor-1 (PAI1), SERPINE1 (gene 5054); assay: BSK_hDFCGF_PAI1: BioMAP Diversity Plus: hDFCGF Assay for Plasminogen activator inhibitor-1 (PAI1) Biomarker Activity (AID 2283066); details: primary human foreskin fibroblasts; actives raise or lower the signal
Procedure, shortened: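 Fibroblasts from human foreskin were treated with test chemical. After 24 h, PAI-1 was measured by ELISA. Activity was fitted in both directions relative to DMSO.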

[6] = read-out: Interferon-gamma inducible Protein 10 (IP10), CXCL10 (gene 3627); assay: BSK_KF3CT_IP10: BioMAP Diversity Plus: KF3CT Assay for Interferon-gamma inducible Protein 10 (IP10) Biomarker Activity (AID 2283068); details: primary human keratinocytes with fibroblasts; actives raise or lower the signal
Procedure, shortened: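 In a primary skin co-culture of keratinocytes and fibroblasts, IP-10 is quantified by ELISA at 24 h after dosing. SRB staining of parallel wells monitors overt toxicity. Curves are fitted both directions against DMSO.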

[7] = BSK_KF3CT_SRB: Viability Assessment in the BioMAP Diversity Plus: KF3CT Assay (AID 2283069); details: primary human keratinocytes with fibroblasts;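 further: total protein by sulforhodamine B staining as a cytotoxicity measure; read 24 h after compound addition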
Procedure, shortened: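 Cytotoxicity was gauged by SRB staining (0.1% SRB, 10% TCA fixation, 560 nm) of parallel cultures at 24 h. The cells were primary human skin keratinocytes co-cultured with fibroblasts, and activity was fitted in both directions against DMSO.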

[8] = read-out: Interleukin-1 alpha (IL1a), IL1A (gene 3552); assay: BSK_KF3CT_IL1a: BioMAP Diversity Plus: KF3CT Assay for Interleukin-1 alpha (IL1a) Biomarker Activity (AID 2283070); details: primary human keratinocytes with fibroblasts; actives raise or lower the signal
Procedure, shortened: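 IL-1a was detected by ELISA 24 h after chemical treatment of a co-culture of human skin keratinocytes and foreskin fibroblasts. Gain or loss of signal was fitted against the DMSO baseline.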

[9] = read-out: TIMP metallopeptidase inhibitor 2 (TIMP2), TIMP2 (gene 7077); assay: BSK_KF3CT_TIMP2: BioMAP Diversity Plus: KF3CT Assay for TIMP metallopeptidase inhibitor 2 (TIMP2) Biomarker Activity (AID 2283071); details: primary human keratinocytes with fibroblasts; actives raise or lower the signal
Procedure, shortened: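 Chemicals were dosed onto human skin primary co-cultures of keratinocytes and foreskin fibroblasts, and TIMP-2 was measured by ELISA after 24 hours. Activity in either direction was fitted relative to DMSO.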

[10] = read-out: Transforming growth factor beta 1 (TGFb1), TGFB1 (gene 7040); assay: BSK_KF3CT_TGFb1: BioMAP Diversity Plus: KF3CT Assay for Transforming growth factor beta 1 (TGFb1) Biomarker Activity (AID 2283072); details: primary human keratinocytes with fibroblasts; actives raise or lower the signal
Procedure, shortened: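 KF3CT co-culture (keratinocytes + fibroblasts), 24 h exposure → TGF-b1 ELISA → bidirectional fit, DMSO = baseline. Parallel SRB total-protein staining (0.1% SRB, 10% TCA fixation, 560 nm) for cytotoxicity.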

[11] = read-out: C-C motif chemokine 2 (Homo sapiens) (UniProt P13500); assay: BSK_KF3CT_MCP1: BioMAP Diversity Plus: KF3CT Assay for Monocyte Chemoattractant Protein 1 (MCP1/CCL2) Biomarker Activity (AID 2283073); details: primary human keratinocytes with fibroblasts; actives raise or lower the signal
Procedure, shortened: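 KF3CT skin co-culture (keratinocytes/foreskin fibroblasts), 24 h post-dose; MCP-1 by ELISA; gain/loss of signal fit bidirectionally vs DMSO baseline.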

[12] = read-out: CD40, CD40 (gene 958); assay: BSK_LPS_CD40: BioMAP Diversity Plus: LPS Assay for CD40 Biomarker Activity (AID 2283076); details: primary human HUVEC with PBMC; actives raise or lower the signal
Procedure, shortened: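 ELISA readout of CD40 in HUVEC/PBMC co-culture (BSK_LPS system), 24 h post-dosing; bidirectional curve fit, DMSO baseline; parallel SRB total-protein staining for cytotoxicity.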

[13] = read-out: E-selectin (Homo sapiens) (UniProt P16581); assay: BSK_LPS_Eselectin: BioMAP Diversity Plus: LPS Assay for Eselectin Biomarker Activity (AID 2283077); details: primary human HUVEC with PBMC; actives raise or lower the signal
Procedure, shortened: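 ELISA readout of E-selectin, 24 h post-dose, HUVEC + PBMC co-culture (LPS system). Gain or loss of signal vs DMSO baseline, bidirectional fit.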

[14] = read-out: Interleukin-8 (IL8), CXCL8 (gene 3576); assay: BSK_LPS_IL8: BioMAP Diversity Plus: LPS Assay for Interleukin-8 (IL8) Biomarker Activity (AID 2283078); details: primary human HUVEC with PBMC; actives raise or lower the signal
Procedure, shortened: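 HUVEC + PBMC co-culture, LPS-activated; test chemicals dosed, IL-8 read by ELISA at 24 h. Bidirectional curve fit vs DMSO baseline (gain or loss of signal).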

[15] = BSK_LPS_SRB: Viability Assessment in the BioMAP Diversity Plus: LPS Assay (AID 2283079); details: primary human HUVEC with PBMC;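 further: total protein by sulforhodamine B absorbance as a cytotoxicity measure; measured one day after compound addition; fitted in both directions against DMSO so loss or gain of signal counts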
Procedure, shortened: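 HUVEC + PBMC co-culture, LPS-stimulated; compound 24 h. 10% TCA fix, 0.1% SRB stain, A560. Bidirectional fit vs DMSO.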

[16] = read-out: Interleukin-1 alpha (IL1a), IL1A (gene 3552); assay: BSK_LPS_IL1a: BioMAP Diversity Plus: LPS Assay for Interleukin-1 alpha (IL1a) Biomarker Activity (AID 2283080); details: primary human HUVEC with PBMC; actives raise or lower the signal
Procedure, shortened: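 HUVEC/PBMC co-culture, LPS system; 24 h after dosing; IL-1a by ELISA; gain or loss of signal fitted bidirectionally vs DMSO baseline.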

[17] = read-out: Monocyte Chemoattractant Protein-1 (MCP1), CCL2 (gene 6347); assay: BSK_LPS_MCP1: BioMAP Diversity Plus: LPS Assay for Monocyte Chemoattractant Protein-1 (MCP1) Biomarker Activity (AID 2283081); details: primary human HUVEC with PBMC; actives raise or lower the signal;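 on AC50: secreted MCP-1 protein quantified by ELISA in culture supernatant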
Procedure, shortened: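 ELISA read-out of MCP-1 after 24 h chemical dosing of a human umbilical vein endothelial cell/peripheral blood mononuclear cell co-culture stimulated with LPS. Gain or loss of signal fitted relative to DMSO controls.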

[18] = read-out: Matrix Metallopeptidase 9 (MMP9), MMP9 (gene 4318); assay: BSK_KF3CT_MMP9: BioMAP Diversity Plus: KF3CT Assay for Matrix Metallopeptidase 9 (MMP9) Biomarker Activity (AID 2283074); details: primary human keratinocytes with fibroblasts; actives raise or lower the signal;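 further: MMP9 protein level quantified by ELISA in the co-culture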
Procedure, shortened: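 MMP-9 quantified by ELISA after 24 h chemical treatment of primary human skin keratinocyte/fibroblast co-cultures; gain or loss fitted against DMSO, with parallel SRB staining (0.1% SRB, 560 nm) for overt cytotoxicity.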

[19] = read-out: urokinase plasminogen activator (uPA), PLAU (gene 5328); assay: BSK_KF3CT_uPA: BioMAP Diversity Plus: KF3CT Assay for urokinase plasminogen activator (uPA) Biomarker Activity (AID 2283075); details: primary human keratinocytes with fibroblasts; actives raise or lower the signal
Procedure, shortened: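 ELISA read-out of uPA 24 h after dosing human skin keratinocytes co-cultured with foreskin fibroblasts. Signal change fitted both ways relative to DMSO; sulforhodamine B on parallel cultures marks overt cytotoxicity.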

Measured: AC50

Chain of E-selectin (Homo sapiens) (P16581 whole entry, looked up): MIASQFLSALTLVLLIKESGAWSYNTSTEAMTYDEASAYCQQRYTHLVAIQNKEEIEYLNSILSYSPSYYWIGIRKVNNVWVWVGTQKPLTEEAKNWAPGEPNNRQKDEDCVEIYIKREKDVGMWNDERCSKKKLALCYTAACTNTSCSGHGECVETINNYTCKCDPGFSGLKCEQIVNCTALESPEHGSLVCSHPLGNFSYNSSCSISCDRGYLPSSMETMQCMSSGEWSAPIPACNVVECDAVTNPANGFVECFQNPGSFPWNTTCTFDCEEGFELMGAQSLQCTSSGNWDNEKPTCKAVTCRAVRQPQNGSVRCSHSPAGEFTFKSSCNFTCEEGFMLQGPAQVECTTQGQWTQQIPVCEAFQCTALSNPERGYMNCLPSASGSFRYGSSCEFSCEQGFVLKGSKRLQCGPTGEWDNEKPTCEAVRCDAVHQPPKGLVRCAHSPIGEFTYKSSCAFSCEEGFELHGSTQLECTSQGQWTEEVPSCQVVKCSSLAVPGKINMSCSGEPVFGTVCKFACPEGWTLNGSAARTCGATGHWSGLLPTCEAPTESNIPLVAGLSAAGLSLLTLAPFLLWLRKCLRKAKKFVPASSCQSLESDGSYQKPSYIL

CCCCC(CC)C(=O)O (configuration not stated)
inactive: [1] | [2] | [3] | [4] | [5] | [6] | [7] | [8] | [9] | [10] | [11] | [12] | [13] | [14] | [15] | [16] | [17]

CCCCc1oc2ccccc2c1C(=O)c1cc(I)c(OCCN(CC)CC)c(I)c1
active: [1] 9.35 µM | [2] 10.2 µM | [3] 9.45 µM | [4] 8.94 µM | [5] 4.81 µM | [6] 8.36 µM | [7] 9.02 µM | [8] 9.69 µM | [9] 8.7 µM | [10] 5.6 µM | [11] 11.9 µM | [12] 13.9 µM | [13] 24.2 µM | [14] 25.9 µM | [15] 19.4 µM | [16] 19.1 µM | [17] 26.1 µM

C=CC(=O)OCCC(F)(F)C(F)(F)C(F)(F)C(F)(F)C(F)(F)C(F)(F)C(F)(F)C(F)(F)F
active: [18] 12.6 µM and 8.83 µM
inactive: [1] | [2] | [3] | [4] | [5] | [6] | [7] | [8] | [9] | [11] | [19] | [12] | [13] | [14] | [15] | [16] | [17]

Oc1c(Cl)cc(Cl)cc1Sc1cc(Cl)cc(Cl)c1O
inactive: [7]
active: [1] 2.06 µM and 1.74 µM | [2] 2.22 µM | [3] 2.14 µM and 2.37 µM | [4] 1.43 µM and 1.52 µM | [5] 1.23 µM and 1.32 µM | [6] 2.75 µM and 2.98 µM | [8] 2.22 µM and 2.17 µM | [9] 1.96 µM and 2.15 µM | [11] 2.23 µM and 2.57 µM | [12] 14.2 µM | [13] 35.1 µM and 31.9 µM | [14] 36.5 µM and 33.4 µM | [15] 20 µM and 6.67 µM | [16] 35.4 µM and 35.6 µM | [17] 31.4 µM and 30.1 µM

Cc1ccc(C(=O)c2ccccc2)cc1
inactive: [6] | [7] | [11] | [12] | [13] | [14] | [15] | [16] | [17]
active: [1] 31.4 µM | [2] 29.5 µM | [3] 30.7 µM | [4] 30.5 µM | [5] 20 µM | [8] 20 µM | [9] 30.3 µM | [10] 30.8 µM

Cc1cccc2c1ccc1ccccc12
inactive: [1] | [2] | [3] | [4] | [5] | [6] | [7] | [8] | [9] | [10] | [11] | [12] | [13] | [14] | [15] | [16] | [17]
